Only some compounds are listed: those with a hit (about 2.2% of all), similar ones and a draw of the others.
Shn3 inh set2 = reduces Shn3 3'UTR luciferase signal in osteoblasts | actives 0.52% (n = 360,000) | Clone20 osteoblast Shn3 3'UTR firefly luciferase, 24 h | inhibition, % at 12.5 µM;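 active = mean inhibition of at least 75% with every replicate also reaching 75%; inconclusive = mean inhibition at least 75% but some replicate below; inactive = mean inhibition below 75%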;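 also: 0% = median of neutral control wells and 100% = pilot-screen positive control compound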
PfHsp90 yeast 2 = growth inhibition of yeast expressing Plasmodium Hsp90; actives 0.32% (n = 310,000); AID 504621; S. cerevisiae expressing PfHsp90, BacTiter-Glo ATP, 48 h; yeast lacking PDR1 and PDR3 efflux regulators; inhibition, % at 9.4 µM;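 active = every replicate shows inhibition above about 80%, whatever the replicate mean, limit read from the data; inconclusive = mean inhibition reaches the set limit but some replicate falls short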;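 also: 0% = DMSO neutral controls and 100% = 20 µM radicicol positive controls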
CSC inhib = cancer stem cell inhibition; cancer stem cell-like cells viability, luminescence; inhibition, % at 7.5 µM; actives 1.1% (n = 300,000); AID 2717; in the data active = inhibition above about 75%; inconclusive = no clear call, values can overlap the other calls; tested in HMLE shEcad cells
Calb FLC = C. albicans growth modulation with fluconazole | C. albicans CaCi-2 (fluconazole-resistant clinical isolate) + fluconazole, Alamar Blue growth, 48 h | growth inhibition, % (test concentration not listed) | actives 0.57% (n = 300,000) | AID 1979;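 active = growth inhibition above about 58% in most replicates, limit read from the data, passing the limit was not always enough; inconclusive = exactly half the replicates above a set limit; inactive = most replicates below a set limit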;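 also: all wells also contain fluconazole at 8 µg/ml as a sub-toxic cotreatment; 0% = median of DMSO wells and 100% = median of geldanamycin control wells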
Beta apoptosis = blocks beta cell apoptosis; actives 0.8% (n = 300,000); INS-1E cytokine-induced death, ATP luminescence, 48 h; percent of positive-control rescue, neutral wells zero; AID 435005; protection from apoptosis, % (no concentration beside the values);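 active = Every replicate reaches about 75%, or at least half do and their mean reaches it too, limit read from the data; inconclusive = At least half of replicates reach the limit but their mean does not; inactive = Under half of replicates reach the limit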;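 also: 0% = cytokine-treated negative control wells and 100% = positive control rescue; higher means more ATP so stronger rescue from cytokine killing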
Numbers without * were called inactive; ? = inconclusive; / = no result given.

SMILES	Shn3 inh set2	PfHsp90 yeast 2	CSC inhib	Calb FLC	Beta apoptosis
CN(C)S(=O)(=O)c1ccc2nc(NC(=O)c3cccnc3)sc2c1	-49	12	-12	4	-4
COc1ccccc1NC(=O)c1cc2cc(Br)ccc2cc1O	29	-4	106*	0	?
CC(C)C(NC(=O)c1ccc(C(C)(C)C)cc1)C(=O)Nc1ccc(N2CCOCC2)cc1 (configuration not stated)	6	10	/	/	4
Cc1nn(C)c(C)c1CN(C)S(=O)(=O)c1ccc2ccccc2c1	78	8	5	/	109*
CC(=O)c1ccccc1OCCOc1ccccc1C(C)=O	14	-8	10	6	/
COc1ccc(OCC(=O)Nc2nc3c(s2)CCCC3)cc1	2	13	/	-6	/
CCc1ccc(NC(=O)CSc2n[nH]c(=O)n2C2CC2)cc1	-6	16	/	/	/
Nc1nc(-c2ccccn2)nc(N)c1Cc1c(F)cccc1Cl	77	-23	5	?	96*
O=C(CCCCC(=O)Nc1ccc(F)cc1F)Nc1ccc(F)cc1F	-5	-5	8	1	133*
CC(C)OCCCNC(=O)CN1C(=O)c2cccc3cccc1c23	3	-10	1	-34	-3
CCCOc1ccc(C(=O)N/N=C/c2c[nH]c3ccc(Br)cc23)cc1	-14	14	51	10	-8
COc1ccc(NC2CCCN(C(=O)c3ccc4nc(C)c(C)nc4c3)C2)cc1OC (configuration not stated)	-14	-9	15	?	2
Nc1c(C(O)(C(F)(F)F)C(F)(F)F)cc(C(O)(C(F)(F)F)C(F)(F)F)c2ccccc12	11	-1	124*	1	20
CCCCn1c(=N)n(CC(=O)c2ccc(Br)s2)c2ccccc21	58	-10	36	3	83*
NS(=O)(=O)c1ccc(CNC(=O)c2ccc(NS(=O)(=O)c3ccc4[nH]c(=O)[nH]c4c3)cc2)cc1	3	-12	-2	/	0
CCn1cc(CNC(=O)c2ccc(OC3CCN(Cc4ccccn4)CC3)cc2)cn1	48	-13	-1	-2	8
O=S(=O)(Nc1nc2ccccc2nc1Nc1cccc(S(=O)(=O)N2CCCCC2)c1)c1ccccc1	25	-28	124*	6	57
O=C(CSc1ccc(-c2ccccn2)nn1)NCc1ccc(Cl)cc1	7	3	9	-9	-6
CN(C)c1nc2c(N)ncnc2n1C1OC(CO)C(O)C1O (configuration not stated)	5	5	/	/	/
O=C(C[n+]1ccccc1)N/N=C/c1ccccc1Cl	-7	-31	-14	/	-5
COc1ccc(C(=O)CSc2nnc(-c3ccc(C)cc3)o2)cc1	13	/	-22	3	5
O=[N+]([O-])c1ccc(-c2nc(Nc3cccc(O)c3)c3ccccc3n2)cc1	26	5	94*	-2	/
CC1c2cc3c(cc2CCN1C(=O)c1cccc(F)c1)OCCCO3 (configuration not stated)	19	-8	33	1	-7
COc1ccc2nc(NC(=O)c3ccccc3C(=O)O)sc2c1	-26	2	-9	-8	-6
Cc1ncn(-c2ccccc2)c1-c1ccccc1	12	-2	12	-11	4
SMILES	Shn3 inh set2	PfHsp90 yeast 2	CSC inhib	Calb FLC	Beta apoptosis
CN(C(=O)CSc1nc2ccc(Cl)cc2[nH]1)C1CCS(=O)(=O)C1 (configuration not stated)	-110	3	-11	/	-1
Nc1nc(Cl)nc2c1ncn2[C@H]1C[C@H](O)[C@@H](CO)O1	88*	-4	76*	/	31
O=C(N/N=C/c1sc(N2CCOCC2)nc1-c1ccccc1)c1ccccc1Cl	-4	-19	-4	?	-7
NC(=O)/C=C\C(=O)Nc1cccc(C(F)(F)F)c1	-14	97*	25	-10	-9
COc1ccc(Cn2c(/C=C/c3ccccc3)nc3ccccc32)cc1	-14	/	48	0	32
O=C(CC1NCCc2ccccc21)Nc1ccc(Oc2ccccc2)cc1 (configuration not stated)	33	0	95*	11	/
COc1ccc(N(C)C(=O)c2ccc3snnc3c2)cc1	87*	12	-13	3	-2
C[C@H](CO)N1C[C@H](C)[C@H](CN(C)Cc2ccc(-c3ccccc3)cc2)Oc2ccc(NS(=O)(=O)c3ccccc3)cc2CC1=O	31	-7	97*	/	-5
CCc1ccccc1NC(=S)NNC(=O)c1ccccc1Cl	-14	10	-7	103*	2
CC1CCCC(C)N1CCCNC(=O)c1csc2c1CCCCC2 (configuration not stated)	-2	3	4	0	-2
O=C1Nc2ccc(Br)cc2/C1=C/C(=O)c1ccccc1	65	106*	/	/	/
CCc1ccc(/C(C)=N\Nc2ccc([N+](=O)[O-])cc2)cc1	-16	/	4	129*	10
Cc1snc(S(=O)(=O)/C(C#N)=N/Nc2cccc(C(F)(F)F)c2)c1C#N	-1	2	88*	-9	2
COc1cccc(/C=N/Nc2nc3ccccc3n3cnnc23)c1	-1	3	-5	-2	-3
Cc1noc(C)c1C(=O)N1CCCC(C)(C(=O)NS(=O)(=O)C2CC2)C1 (configuration not stated)	-2	/	/	/	/
CCCCCN=C(N)N/N=C/c1c[nH]c2ccc(OC)cc12	67	33	119*	/	56
Cc1cccc(NC(=S)N/N=C/c2cccc(O)c2)c1C	-1	4	80*	8	2
Cc1cccc(N2C(=S)N=C(Nc3c(C)cccc3C)C23CCOC(C)(C)C3)c1 (configuration not stated)	-9	9	-11	1	82*
CC1CCC/C(=C\c2ccc(O)cc2)C1=O (configuration not stated)	-42	8	/	4	/
CC(=NNC(=S)N1CCN(c2ccccn2)CC1)c1nccs1	85*	142*	/	/	/
CCCCCCCOC(=O)C[N+](C)(C)CCOC1CC2CCC1(C)C2(C)C (configuration not stated)	85*	-6	/	107*	/
CCOCCCNC(=S)N1CCN(c2nc(-c3ccccc3)cs2)CC1	26	-5	1	9	/
Cc1ncc2c(n1)NC(=O)NC2	-10	17	/	/	/
Oc1ccc(Cl)cc1/C=C/c1ccc2cccc(O)c2n1	-27	105*	/	-1	/
O=C1C=CC(=O)N1c1ccc2ccccc2c1	37	116*	/	/	/
CC[C@H](C)[C@@H]1NC(=O)[C@@H](CC(C)C)NC(=O)[C@H](C(C)C)NC(=O)[C@H]2CSSC[C@H](NC1=O)C(=O)N2	89*	/	/	/	/
COc1cc(C(N)=O)cc(Cl)c1OCc1ccccc1	-8	13	9	-7	-4
COc1ccc(C(=O)N/N=C/c2c[nH]c3ccccc23)cc1	-16	-1	9	-10	-3
C/C(=N\NC(=O)Cn1nc(C)cc1C)c1ccc([N+](=O)[O-])cc1	7	2	-9	-1	-4
CCc1ccc(NC(=O)C(=O)NCC2CCCN2S(=O)(=O)c2cccs2)cc1 (configuration not stated)	33	/	-5	18	-2

Screening data (PubChem)
